Test results reported in the supplement of paper PMC3545927.
This is one part of the list. No count for the full screen is at hand.

B1: HC2419 (peptide)
chain: CAEVPCHRPPAGNASASA
B2: HC1414 (peptide)
chain: CAEACSLTPPAGNASASA
B3: FS-2598 (peptide)
chain: CARRRRQLDPAGNASASA
B4: FS-2794 (peptide)
chain: CARRRRQEEKAGNASASA
B5: FS-2521 (peptide)
chain: CARRTRSRSPAGNASASA
B6: FS-2076 (peptide)
chain: CARRRRELDPAGNASASA
B7: FS-1790 (peptide)
chain: CARRTRSFSWAGNASASA
B8: FS-3067 (peptide)
chain: CARRRRSMDPAGNASASA
B9: FS-2601 (peptide)
chain: CARRTRFISLAGNASASA
B10: HC1660 (peptide)
chain: CALAAGVGIYAGNASASA
B11: HC715 (peptide)
chain: CAVGWPAPQGAGNASASA
B12: HC2340 (peptide)
chain: CAECPCHRPSAGNASASA
B13: FS-2520 (peptide)
chain: CARRTRDLDPAGNASASA
B14: FS-2650 (peptide)
chain: CARATRFWDPAGNASASA
B15: HC891 (peptide)
chain: CATVDFSLDPAGNASASA
B16: FS-1867 (peptide)
chain: CARRRRELEPAGNASASA
B17: HC213 (peptide)
chain: CAPSWGPTDPAGNASASA
B18: FS-317 (peptide)
chain: CAWGSRFKKLAGNASASA
B19: FS-209 (peptide)
chain: CAWGPRFKRLAGNASASA
B20: FS-315 (peptide)
chain: CAWGNRFKKLAGNASASA
B21: FS-269 (peptide)
chain: CALGPRFKRLAGNASASA
B22: HC858 (peptide)
chain: CAHSKKKCDEAGNASASA
B23: HC2499 (peptide)
chain: CASPPCSAHLAGNASASA
B24: HC1989 (peptide)
chain: CAYVCCSMSYAGNASASA
B25: HC2037 (peptide)
chain: CAVVSCSMSYAGNASASA
B26: FS-1002 (peptide)
chain: CAGPKDQKRSAGNASASA
B27: FS-620 (peptide)
chain: CAPVFRQKRSAGNASASA
B28: FS-1387 (peptide)
chain: CAPVPRQKRSAGNASASA
B29: FS-561 (peptide)
chain: CARVYRQKRSAGNASASA
B30: HC2319 (peptide)
chain: CAPVPCHRPSAGNASASA
B31: FS-557 (peptide)
chain: CAPVPRQRRPAGNASASA
B32: FS-1213 (peptide)
chain: CAIHRRTPRSAGNASASA
B33: HC1925 (peptide)
chain: CATTPCSGSLAGNASASA
B34: HC20 (peptide)
chain: CAMEEPSQHLAGNASASA
B35: FS-762 (peptide)
chain: CAELQRQKRSAGNASASA
B36: FS-540 (peptide)
chain: CAIHHRQKRSAGNASASA
B37: HC613 (peptide)
chain: CASLLKVPYFAGNASASA
B38: HC1610 (peptide)
chain: CAPGEINRVAAGNASASA
B39: FS-1987 (peptide)
chain: CAPARRSVLAAGNASASA
B40: FS-837 (peptide)
chain: CAPARRNRRAAGNASASA
B41: FS-147 (peptide)
chain: CAVASRNRRAAGNASASA
B42: HC494 (peptide)
chain: CALTTTQWQVAGNASASA
B43: HC1593 (peptide)
chain: CACEIYGACYAGNASASA

Target: furin, P09958
Experiment: furin cleavage Z-score vs untreated control; higher = more cleavage, active = 3.5 or more, inactive = 1 or less, 8 variable residues between constant flanks
Summary of the method: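 To give the cleavage Z-score, log read counts were set against furin-free reactions, lowess-adjusted and scaled by median absolute deviation. These counts came from PCR adapter-tagged, sequenced DNA released when purified furin cut 8-mer peptides fused to a cDNA oligonucleotide and held on magnetic beads by their N-terminus. Digests were 0.01 ml, 1:10 enzyme:substrate, in 50 mM HEPES pH 7.5 with CaCl2 and NaCl, for 7.5, 15 or 30 min.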

Chain of furin, P09958 (P09958 whole entry): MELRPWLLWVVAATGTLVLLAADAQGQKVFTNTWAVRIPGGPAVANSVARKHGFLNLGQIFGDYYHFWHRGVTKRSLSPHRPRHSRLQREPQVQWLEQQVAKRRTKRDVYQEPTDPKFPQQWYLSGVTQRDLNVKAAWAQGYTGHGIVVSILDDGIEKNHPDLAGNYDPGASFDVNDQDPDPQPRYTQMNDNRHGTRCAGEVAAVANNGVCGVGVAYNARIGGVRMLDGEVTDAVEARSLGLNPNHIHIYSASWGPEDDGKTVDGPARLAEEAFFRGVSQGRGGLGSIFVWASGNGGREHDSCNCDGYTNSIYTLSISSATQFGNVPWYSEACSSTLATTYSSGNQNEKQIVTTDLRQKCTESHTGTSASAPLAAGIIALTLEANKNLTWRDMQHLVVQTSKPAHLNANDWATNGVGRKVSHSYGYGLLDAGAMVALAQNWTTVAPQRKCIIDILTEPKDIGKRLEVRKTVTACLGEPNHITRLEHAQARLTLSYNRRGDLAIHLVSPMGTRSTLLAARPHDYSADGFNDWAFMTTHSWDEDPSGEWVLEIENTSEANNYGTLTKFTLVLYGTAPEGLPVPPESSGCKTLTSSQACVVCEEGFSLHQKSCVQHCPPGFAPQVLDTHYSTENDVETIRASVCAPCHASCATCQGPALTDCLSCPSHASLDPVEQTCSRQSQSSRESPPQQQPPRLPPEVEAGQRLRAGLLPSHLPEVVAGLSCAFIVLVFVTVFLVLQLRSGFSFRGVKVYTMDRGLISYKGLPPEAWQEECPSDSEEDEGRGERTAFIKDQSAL

| Sequence | furin cleavage Z-score (7.5 min) | furin cleavage Z-score (15 min) | furin cleavage Z-score (30 min) |
| --- | --- | --- | --- |
| B1 | -0.0603 (inactive) | 1.24 | -0.795 (inactive) |
| B2 | 0.244 (inactive) | -0.208 (inactive) | -0.022 (inactive) |
| B3 | 8.96 (active) | 10.1 (active) | 7.56 (active) |
| B4 | -0.167 (inactive) | 1.69 | -1.54 (inactive) |
| B5 | 2.04 | 2.53 | 4.49 (active) |
| B6 | 11.6 (active) | 10.7 (active) | 8.52 (active) |
| B7 | 0.729 (inactive) | 1.95 | 2.68 |
| B8 | 8 (active) | 9.64 (active) | 7.14 (active) |
| B9 | -0.682 (inactive) | 1.63 | 1.87 |
| B10 | 0.247 (inactive) | -0.366 (inactive) | 0.0629 (inactive) |
| B11 | 0.307 (inactive) | 1.62 | 0.189 (inactive) |
| B12 | 0.0178 (inactive) | -0.268 (inactive) | -1.23 (inactive) |
| B13 | 8.58 (active) | 8.71 (active) | 7.24 (active) |
| B14 | -0.242 (inactive) | -0.738 (inactive) | 0.257 (inactive) |
| B15 | -0.614 (inactive) | -1.09 (inactive) | -1.01 (inactive) |
| B16 | 10.9 (active) | 11 (active) | 7.47 (active) |
| B17 | -0.72 (inactive) | -1.18 (inactive) | 1.35 |
| B18 | 0.17 (inactive) | -0.284 (inactive) | 0.58 (inactive) |
| B19 | 6.86 (active) | 8.43 (active) | 8.5 (active) |
| B20 | -1.19 (inactive) | 0.33 (inactive) | -1.11 (inactive) |
| B21 | 9.05 (active) | 10.1 (active) | 9.85 (active) |
| B22 | 0.938 (inactive) | -0.00521 (inactive) | -0.176 (inactive) |

| Sequence | furin cleavage Z-score (7.5 min) | furin cleavage Z-score (15 min) | furin cleavage Z-score (30 min) |
| --- | --- | --- | --- |
| B23 | 1.04 | -0.446 (inactive) | 0.95 (inactive) |
| B24 | 0.374 (inactive) | -0.0389 (inactive) | 0.11 (inactive) |
| B25 | 0.59 (inactive) | -1.65 (inactive) | 0.705 (inactive) |
| B26 | 0.96 (inactive) | 0.905 (inactive) | 0.353 (inactive) |
| B27 | 14.1 (active) | 12.3 (active) | 9.55 (active) |
| B28 | 10.9 (active) | 10.8 (active) | 8.52 (active) |
| B29 | 12.1 (active) | 12.4 (active) | 9.77 (active) |
| B30 | 0.318 (inactive) | 1.19 | 0.255 (inactive) |
| B31 | 1.31 | 0.43 (inactive) | -0.0302 (inactive) |
| B32 | 10.3 (active) | 8.47 (active) | 7.15 (active) |
| B33 | -0.297 (inactive) | -1.38 (inactive) | -1.27 (inactive) |
| B34 | -0.193 (inactive) | 1.35 | 1.68 |
| B35 | 10.3 (active) | 11.5 (active) | 9.23 (active) |
| B36 | 12 (active) | 10.4 (active) | 9.65 (active) |
| B37 | -0.873 (inactive) | 0.367 (inactive) | -0.906 (inactive) |
| B38 | 0.342 (inactive) | 1.78 | 0.355 (inactive) |
| B39 | -0.364 (inactive) | -0.766 (inactive) | -0.871 (inactive) |
| B40 | 8.23 (active) | 9.65 (active) | 8.04 (active) |
| B41 | 13.1 (active) | 12.8 (active) | 9.83 (active) |
| B42 | 0.00411 (inactive) | -0.467 (inactive) | 0.941 (inactive) |
| B43 | -1.5 (inactive) | -1.53 (inactive) | -2.18 (inactive) |
